For 38 molecules, outcome and AC50 results are on record in PubChem BioAssay (EPA / NIEHS).

Usually AC50 stands for the midpoint of the concentration-response curve, whichever way the signal moves.

Where “and” joins values, the source holds several entries; their conditions need not be identical. Identical values can stand only once. Inconclusive results are not listed. A structure can be active in one record and inactive in another. Calls of active or inactive are those of the source. Rule for the calls: active = hit-call score of the fitted dose curve at least 0.9, where 1 is the maximum; inconclusive = response in the unintended direction; inactive = score below 0.9.

For this test, the target named is Cellular tumor antigen p53 (Homo sapiens) (UniProt P04637). Nature of the test: TOX21_p53_BLA_p2_ratio: Tox21 HCT-116 p53 Agonism Beta-lactamase Assay, Ratio, Phase 2 (AID 2283592). From the text: TOX21_p53_BLA_p2 is a cell-based, single-readout assay that uses HCT116, a human intestinal cell line, […] in a 1536-well plate.TOX21_p53_BLA_p2_ratio is an assay readout measuring reporter gene via receptor activity and designed using inducible reporter (beta lactamase induction) detected with GAL4 b-lactamase reporter gene. The signal is derived from the ratio of cleaved (ch2) to uncleaved (ch1) reporter gene substrate used as the measure of target activity.Data from the assay component TOX21_p53_BLA_p2_ratio was analyzed into 1 assay endpoint. This assay endpoint, TOX21_p53_BLA_p2_ratio, was analyzed in the positive analysis fitting direction relative to DMSO as the negative control and baseline of activity. Using a type of inducible reporter, gain-of-signal activity can be used to understand changes in the reporter gene as they relate to the gene TP53. Furthermore, this assay endpoint can be referred to as a primary readout, because this assay has produced multiple assay endpoints and this ratio serves a reporter gene function to understand target activity. To generalize the intended target to other relatable targets, this assay endpoint is annotated to the DNA binding intended target family, where the subfamily is tumor suppressor.
Chain of Cellular tumor antigen p53 (Homo sapiens) (P04637 whole entry, looked up, the tested form may be a part): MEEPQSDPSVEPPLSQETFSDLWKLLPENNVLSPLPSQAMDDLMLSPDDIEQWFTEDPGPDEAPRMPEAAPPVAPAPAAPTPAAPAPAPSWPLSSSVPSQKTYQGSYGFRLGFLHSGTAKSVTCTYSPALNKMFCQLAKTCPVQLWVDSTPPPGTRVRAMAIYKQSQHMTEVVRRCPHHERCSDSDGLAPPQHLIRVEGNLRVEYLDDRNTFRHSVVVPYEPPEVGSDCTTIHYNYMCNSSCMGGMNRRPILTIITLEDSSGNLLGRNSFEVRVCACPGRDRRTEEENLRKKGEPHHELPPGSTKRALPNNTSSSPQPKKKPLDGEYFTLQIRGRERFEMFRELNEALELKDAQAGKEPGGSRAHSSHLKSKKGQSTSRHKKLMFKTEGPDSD
Thawing Method: Place 14 mL of pre-warmed thaw medium into a 15 mL of conical tub. Remove the vial of cells to be thawed from liquid nitrogen and thaw rapidly by placing at 37C in a water bath with gentle agitation for 1-2 minutes. Decontaminate the vial by wiping with 70% ethanol before opening in a biological safety cabinet. Transfer the vial contents drop-wise into 14 mL of thaw medium in a sterile 15-mL conical tub. Centrifuge cells at 900 rpm for 4 minutes and resuspend in thaw medium. Transfer contents to the T75 tissue culture flask containing Thaw Medium and place flask in a humidified 37C/5% CO2 incubator. Switch to growth medium at first passage.Propagation Method: Aspirate medium, rinse once in DPBS, add 0.25% Trypsin/EDTA and swirl to coat the cell evenly. Add an equal volume of Growth Medium to inactivate Trypsin after 2-3 minutes incubation at 37C. Centrifuge cells at 900 rpm for 4 minutes and resuspend in growth medium. Cell should be passage or fed at least twice a week.Assay Protocol: Harvest cells from culture in growth medium and resuspend in assay medium. 2.2 Dispense 4000 cells/5 uL/well into 1536-well black/clear bottom plates using a Multidrop dispenser. After the cells were incubated at 37C for 5 hours, 23 nL of compounds dissolved in DMSO were transferred to the assay plate by a PinTool resulting in a 217-fold dilution. Incubate the plates for 16 hours at 37C, 5% CO2. Add 1 uL of 6X LiveBLAzer FRET B/G (CCF4-AM) Substrate Mixture to each well using a BioRAPTR dispenser and incubate the plates at room temperature for 2 hours. Measure fluorescence intensity at 460 and 530 nm emission and 405 nm excitation by an Envision detector. Data is expressed as the ratio of 460nm/530nm emissions. Add 4 uL of Cell-titer Glo to each well using BioRAPTR and incubate the plates at room temperature for 2 hours. Measure fluorescence intensity by a VewLux plate reader.
As to `COCCOC[C@H](CC1(C(=O)NC2CCC(C(=O)O)CC2)CCCC1)C(=O)Oc1ccc2c(c1)CCC2` (stereo not given in full), the result was inactive.
Same read-out and setting: for `Cc1cccc(C)c1O` the value was “inactive”; for `O=[N+]([O-])C(CO)(CO)CO`, “inactive”; for `Cc1ccc(N(C)C)cc1`, “inactive”.
Turning to `CCCCCCCCCCCCCO`, the result was inactive.
Take `COc1ccc(C)cc1N`: the result was inactive.
Still for that read-out and setting: for `Cc1cc(=O)[nH]c(=S)[nH]1` the value was “inactive”.
Turning to `CC(C)(C)c1cc(O)c(C(C)(C)C)cc1O`, the AC50 is 80.1 µM (active).
Regarding `Nc1nc(N)c2nc(CNc3ccc(C(=O)N[C@@H](CCC(=O)O)C(=O)O)cc3)cnc2n1`, the outcome was inactive and the AC50 is 0.0308 µM (active).
As to `O=c1[nH]cc(F)c(=O)[nH]1`, the AC50 was 2.4 µM (active) and 1.97 µM (active) and 4.59 µM (active).
In the case of `Nc1ccc(S(=O)(=O)c2ccc(N)cc2)cc1`, the result was inactive.
Same read-out and setting: as for `Cc1ccc(Cl)cc1`, the entry is “inactive”; as for `Cc1cc(NC(=O)C(=O)O)cc(C)c1Oc1ccc(O)c2c1CCC2`, “inactive”.
Still for that read-out and setting: for `COc1cc(C=O)ccc1O` the value was “inactive”.
The same measure, in the same setting: for `c1cc(-c2ccncc2)ccn1` the value was “inactive”; for `CCOC(=O)C(C)(C)Oc1ccc(Cl)cc1`, “inactive”; for `C[Si]1(C)O[Si](C)(C)O[Si](C)(C)O[Si](C)(C)O1`, “inactive”.
`Oc1ccc2c(c1)OC[C@@H](N1CCC(O)(c3ccc(F)cc3)CC1)[C@H]2O`: the result was inactive.
Still for that read-out and setting: as for `O=C(OCCCCCOC(=O)c1ccccc1)c1ccccc1`, the entry is “inactive”.
Same read-out and setting: as for `C=CCOC(=O)c1ccccc1C(=O)OCC=C`, the entry is “inactive”.
As to `CCCCC(CC)COC(=O)CC(C(=O)OCC(CC)CCCC)S(=O)(=O)O` (stereo not given), the outcome was inactive; the AC50 is 77.1 µM (active) and 82.5 µM (active).
`CCCCc1ccc2c(n1)[C@@H](c1ccc(OC)cc1C[C@H](C)C(=O)O)[C@H](C(=O)O)[C@H]2c1ccc2c(c1)OCO2`: the outcome was inactive.
In the case of `CCCc1cc(=O)[nH]c(=S)[nH]1`, the outcome was inactive.
On the same count and under the same terms, for `CCCCCCCCCCO` the value was “inactive”.
Still for that read-out and setting: for `CCCCOC(=O)CCCCCCCCC(=O)OCCCC` the value was “inactive”.
In the case of `COc1ccc(S(=O)(=O)N2C(=O)[C@@](c3ccccc3OC)(N3C[C@H](O)C[C@H]3C(=O)N(C)C)c3cc(Cl)ccc32)c(OC)c1`, the AC50 was 74.9 µM (active).
`Cc1c(C(=O)O)c(O)cc2c1C(=O)c1c(O)c([C@@H]3O[C@H](CO)[C@@H](O)[C@H](O)[C@H]3O)c(O)c(O)c1C2=O`: the outcome was inactive.
Same read-out and setting: as for `Cc1nc(C)nc(N2C[C@@H](C)N(c3ccnc([C@@H](C)O)n3)[C@@H](C)C2)n1`, the entry is “inactive”; as for `CN1CCN(Cc2cc(-c3ccc4[nH]c(=O)oc4c3)co2)[C@@H](c2ccc(F)cc2)C1`, “inactive”.
The same measure, in the same setting: for `CCCCCC(=O)O` the value was “inactive”; for `CC(=O)OCCOCCOCCOC(C)=O`, “inactive”.
For `CCOC(=O)CCC(=O)OCC`, the result was inactive.
The same measure, in the same setting: for `CC1(C)CC(N=C=O)CC(C)(CN=C=O)C1` (stereo not given) the value was “inactive”; for `Cc1ccc2ncccc2c1`, “inactive”; for `NCC1(Cc2noc(=O)[nH]2)CCCCC1`, “inactive”.
On the same count and under the same terms, as for `Nc1ccccc1N`, the entry is “inactive”.
Turning to `O=c1c(O)c(-c2ccc(O)c(O)c2)oc2cc(O)cc(O)c12`, the half-maximal activity concentration (AC50) was 20.2 µM (active) [middle of 4 runs].
Regarding `CCCCCCOCCO`, the result was inactive.
